Results filed as inconclusive are left out. The source made the active and inactive calls. How the source made its calls, unless noted: active means hit-call score of the fitted dose curve at least 0.9, where 1 is the maximum; inactive means score below 0.9.
Experiments:
[1] = target: Retinoic acid receptor RXR-alpha (Homo sapiens) (UniProt P19793); test: OT_NURR1_NURR1RXRa_1440: Odyssey Thera (OT) 24-hour HEK293T Protein Complementation Assay for Nurr1/retinoid X receptor (RXR) (AID 2283386; active means hit-call score of the fitted dose curve at least 0.9, where 1 is the maximum)
Retinoic acid receptor RXR-alpha (Homo sapiens), sequence (P19793 whole entry, looked up, the tested form may be a part): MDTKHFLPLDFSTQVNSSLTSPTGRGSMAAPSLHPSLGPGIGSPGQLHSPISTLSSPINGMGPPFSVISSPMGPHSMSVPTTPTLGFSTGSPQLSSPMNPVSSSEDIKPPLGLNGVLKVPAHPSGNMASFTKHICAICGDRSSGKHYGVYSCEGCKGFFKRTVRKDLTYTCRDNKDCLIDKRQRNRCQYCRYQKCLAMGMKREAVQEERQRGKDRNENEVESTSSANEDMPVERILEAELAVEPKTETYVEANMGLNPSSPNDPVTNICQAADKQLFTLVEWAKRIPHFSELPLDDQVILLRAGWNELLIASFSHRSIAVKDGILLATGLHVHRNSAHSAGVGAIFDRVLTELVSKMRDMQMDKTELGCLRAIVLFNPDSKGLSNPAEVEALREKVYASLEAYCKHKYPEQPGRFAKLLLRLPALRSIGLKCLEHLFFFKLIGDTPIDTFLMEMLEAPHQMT
Procedure, shortened: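 Steps: fragment-tagged Nurr1 and RXRα expressed in HEK293T; compounds added; after 24 h, complemented reporter quantified by fluorescence intensity; signal increase over DMSO fitted as the single endpoint.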

[2] = target: Peroxisome proliferator-activated receptor gamma (Homo sapiens) (UniProt P37231); test: OT_PPARg_PPARgSRC1_0480: Odyssey Thera (OT) 8-hour Protein-Complementation Assay for Peroxisome Proliferator-activated Receptor Gamma / SRC-1 Co-activator (AID 2283387; active means hit-call score of the fitted dose curve at least 0.9, where 1 is the maximum;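 further: nuclear to cytoplasmic split Venus YFP fluorescence ratio reporting PPARg SRC-1 interaction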)
Peroxisome proliferator-activated receptor gamma (Homo sapiens), sequence (P37231 whole entry, looked up, the tested form may be a part): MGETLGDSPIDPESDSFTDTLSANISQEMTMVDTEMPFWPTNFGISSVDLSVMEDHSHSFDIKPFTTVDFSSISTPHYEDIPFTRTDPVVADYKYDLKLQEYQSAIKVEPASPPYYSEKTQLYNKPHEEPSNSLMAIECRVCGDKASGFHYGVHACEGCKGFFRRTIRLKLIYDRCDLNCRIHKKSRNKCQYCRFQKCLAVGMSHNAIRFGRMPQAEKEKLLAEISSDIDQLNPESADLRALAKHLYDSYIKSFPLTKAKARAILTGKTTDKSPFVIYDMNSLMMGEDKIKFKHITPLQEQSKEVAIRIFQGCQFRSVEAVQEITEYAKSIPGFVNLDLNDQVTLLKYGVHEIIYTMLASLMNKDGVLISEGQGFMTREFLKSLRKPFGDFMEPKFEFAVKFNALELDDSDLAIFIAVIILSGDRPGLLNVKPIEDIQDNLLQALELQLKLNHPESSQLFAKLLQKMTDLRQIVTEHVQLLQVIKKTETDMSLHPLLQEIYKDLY
Procedure, shortened: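 Split-YFP (IFP1/IFP2) PPARg/SRC-1 reporter, HEK293T, 37 °C, 5% CO2; 8 h compound; formaldehyde fix + Draq5; high-content imaging, N/C ratio, ≥350 cells/image, positive direction vs DMSO.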

[3] = target: Peroxisome proliferator-activated receptor gamma (Homo sapiens) (UniProt P37231); test: OT_PPARg_PPARgSRC1_1440: Odyssey Thera (OT) 24-hour Protein-Complementation Assay for Peroxisome Proliferator-activated Receptor Gamma/ SRC-1 Co-activator (AID 2283388; active means hit-call score of the fitted dose curve at least 0.9, where 1 is the maximum;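 further: nuclear to cytoplasmic ratio of reconstituted Venus YFP fluorescence in fixed imaged cells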)
Procedure, shortened: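 Protein-fragment complementation between PPARg and coactivator SRC-1 was measured by fluorescence imaging in transiently transfected HEK293T cells after 24 h treatment. Signal was quantified as N/C ratio in the 488 nm channel, with DMSO as negative control.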

[4] = read-out: Tumor necrosis factor receptor superfamily member 6 (Homo sapiens) (UniProt P25445); test: LTEA_HepaRG_FAS: Life Technologies and Expression Analysis (LTEA) Assay for Fas cell surface death receptor (FAS) using HepaRG (AID 2283447); settings: mRNA level, 48 h; actives raise or lower the signal
Procedure, shortened: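 Differentiated human HepaRG cells, pre-cultured 48 h, were exposed in duplicate for 48 h to 8-point half-log concentrations (top 100 uM, 0.5% DMSO) in serum-free induction medium; FAS mRNA measured by qRT-PCR, normalized to ACTB/GAPDH/POLR2A, bidirectional fit versus DMSO.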

[5] = read-out: Fatty acid synthase (Homo sapiens) (UniProt P49327); test: LTEA_HepaRG_FASN: Life Technologies and Expression Analysis (LTEA) Assay for Fatty Acid Synthase (FASN) using HepaRG (AID 2283448); settings: mRNA level, 48 h; actives raise or lower the signal
Procedure, shortened: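 Cells were plated, cultured 48 h, switched to serum-free induction medium, then dosed in duplicate (max 100 uM, half-log dilutions, 0.5% DMSO) for 48 h. RNA was then isolated and FASN quantified by qRT-PCR.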

[6] = read-out: Cyclin D2 (CCND2), CCND2 (gene 894); test: LTEA_HepaRG_CCND2: Life Technologies and Expression Analysis (LTEA) Assay for Cyclin D2 (CCND2) using HepaRG (AID 2283449); settings: mRNA level, 48 h; actives raise or lower the signal;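 further: CCND2 transcript measured by TaqMan qRT-PCR and normalised to three housekeeping genes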
Procedure, shortened: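 In this HepaRG study, an eight-point concentration series (max 100 uM, 0.5% DMSO) is applied for 48 h. CCND2 mRNA change is derived by qRT-PCR normalised to ACTB, GAPDH and POLR2A.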

[7] = read-out: Cyclin Dependent Kinase Inhibitor 1A (CDKN1A), CDKN1A (gene 1026); test: LTEA_HepaRG_CDKN1A: Life Technologies and Expression Analysis (LTEA) Assay for Cyclin Dependent Kinase Inhibitor 1A (CDKN1A) using HepaRG (AID 2283450); settings: mRNA level, 48 h; actives raise or lower the signal
Procedure, shortened: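 Read-out is CDKN1A mRNA by TaqMan qRT-PCR, normalized to three housekeeping genes and fitted in both directions against the DMSO baseline. Human HepaRG cells were treated 48 h with test chemicals up to 100 uM in half-log steps, 0.5% DMSO.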

[8] = read-out: Cyclin D1 (CCND1), CCND1 (gene 595); test: LTEA_HepaRG_CCND1: Life Technologies and Expression Analysis (LTEA) Assay for Cyclin D1 (CCND1) using HepaRG (AID 2283451); settings: mRNA level, 48 h; actives raise or lower the signal;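 on AC50: TaqMan qRT-PCR transcript level normalised to ACTB GAPDH and POLR2A housekeeping genes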
Procedure, shortened: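 HepaRG plated 48 h, medium switched to serum-free induction medium, chemicals added in duplicate (top 100 uM, half-log steps, 0.5% DMSO) for 48 h, cells lysed, RNA measured by TaqMan qRT-PCR.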

[9] = read-out: catalase (CAT), CAT (gene 847); test: LTEA_HepaRG_CAT: Life Technologies and Expression Analysis (LTEA) Assay for catalase (CAT) using HepaRG (AID 2283452); settings: mRNA level, 48 h; actives raise or lower the signal;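 on AC50: TaqMan qRT-PCR signal normalized to ACTB GAPDH and POLR2A housekeeping genes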
Procedure, shortened: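 Differentiated HepaRG cells in serum-free induction medium were dosed 48 h in duplicate, eight half-log concentrations from 100 uM in 0.5% DMSO. Transcript measured by TaqMan qRT-PCR, normalised to ACTB/GAPDH/POLR2A, fitted bidirectionally against DMSO.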

[10] = read-out: flavin-containing dimethylaniline monooxygenases 3 (FMO3), FMO3 (gene 2328); test: LTEA_HepaRG_FMO3: Life Technologies and Expression Analysis (LTEA) Assay for flavin-containing dimethylaniline monooxygenases 3 (FMO3) using HepaRG (AID 2283453); settings: mRNA level, 48 h; actives raise or lower the signal;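 on AC50: FMO3 transcript by TaqMan qRT-PCR normalized to ACTB GAPDH and POLR2A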
Procedure, shortened: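 FMO3 transcript quantified by TaqMan qRT-PCR against three housekeeping genes after 48 h chemical exposure of HepaRG cells. Eight-point half-log series, top 100 uM, 0.5% DMSO vehicle; phenobarbital 1mM induction control; up- or down-regulation fitted.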

[11] = target: Retinoic acid receptor RXR-alpha (Homo sapiens) (UniProt P19793); test: OT_NURR1_NURR1RXRa_0480: Odyssey Thera (OT) 8-hour HEK293T Protein Complementation Assay for Nurr1/retinoid X receptor (RXR) (AID 2283385; active means hit-call score of the fitted dose curve at least 0.9, where 1 is the maximum)
Procedure, shortened: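 Interaction of bait and prey reconstitutes a functional reporter, whose fluorescence was measured in HEK293T cells dosed with compound for 8 hours. Signal gain relative to DMSO defined the single endpoint.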

[12] = CEETOX_H295R_OHPREG: CeeTox H295R High-throughput Steroidogenesis Assay for OH-Pregnenolone (OHPREG) (AID 2283434); settings: actives raise or lower the signal
Procedure, shortened: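 Readout: HPLC-MS/MS of 17alpha-hydroxypregnenolone in medium after 48 h chemical exposure of H295R cells pretreated with forskolin. Values fitted bidirectionally relative to DMSO; chemicals reducing viability to 20–70% were retested after 10-fold dilution.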

[13] = CEETOX_H295R_OHPROG: CeeTox H295R High-throughput Steroidogenesis Assay for OH-Progesterone (OHPROG) (AID 2283435); settings: actives raise or lower the signal;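 further: human adrenal H295R cells primed 48 h with 10 µM forskolin; 17alpha-hydroxyprogesterone secreted into medium measured by HPLC-MS/MS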
Procedure, shortened: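 Steps: seed H295R cells and adhere overnight; stimulate with 10 uM forskolin for 48 h; replace with chemical-containing medium (0.1% DMSO) for 48 h; extract medium with MTBE; quantify 17alpha-hydroxyprogesterone by reverse-phase C18 HPLC-MS/MS against a 7-point curve.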

[14] = CEETOX_H295R_ANDR: CeeTox H295R High-throughput Steroidogenesis Assay for Androstenedione (ANDR) (AID 2283436); settings: actives raise or lower the signal;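 further: human H295R adrenal cells exposed for 48 h with androstenedione measured in medium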
Procedure, shortened: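 Steroidogenesis in H295R adrenal cells after 48 h dosing; androstenedione quantified by LC-MS/MS, with DMSO as negative control and baseline for bidirectional curve fitting.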

[15] = CEETOX_H295R_ESTRONE: CeeTox H295R High-throughput Steroidogenesis Assay for Estrone (AID 2283441); settings: actives raise or lower the signal
Procedure, shortened: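 Estrone secreted into medium quantified by LC-MS/MS after dansyl chloride derivatization, following 48 h chemical exposure (0.1% DMSO final) of forskolin-prestimulated (10 uM, 48 h) H295R cells; gain or loss fitted against DMSO; MTT viability in same wells.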

[16] = CEETOX_H295R_PROG: CeeTox H295R High-throughput Steroidogenesis Assay for Progesterone (PROG) (AID 2283442); settings: actives raise or lower the signal
Procedure, shortened: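 Steps: seed H295R cells and let them adhere overnight; prime 48 h with 10 uM forskolin; dose with compound in DMSO at 0.1% final for 48 h; extract medium steroids with MTBE; measure progesterone by LC-MS/MS. MTT viability was run in the same wells.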

Measured: AC50

Fatty acid synthase (Homo sapiens), sequence (P49327 whole entry, looked up): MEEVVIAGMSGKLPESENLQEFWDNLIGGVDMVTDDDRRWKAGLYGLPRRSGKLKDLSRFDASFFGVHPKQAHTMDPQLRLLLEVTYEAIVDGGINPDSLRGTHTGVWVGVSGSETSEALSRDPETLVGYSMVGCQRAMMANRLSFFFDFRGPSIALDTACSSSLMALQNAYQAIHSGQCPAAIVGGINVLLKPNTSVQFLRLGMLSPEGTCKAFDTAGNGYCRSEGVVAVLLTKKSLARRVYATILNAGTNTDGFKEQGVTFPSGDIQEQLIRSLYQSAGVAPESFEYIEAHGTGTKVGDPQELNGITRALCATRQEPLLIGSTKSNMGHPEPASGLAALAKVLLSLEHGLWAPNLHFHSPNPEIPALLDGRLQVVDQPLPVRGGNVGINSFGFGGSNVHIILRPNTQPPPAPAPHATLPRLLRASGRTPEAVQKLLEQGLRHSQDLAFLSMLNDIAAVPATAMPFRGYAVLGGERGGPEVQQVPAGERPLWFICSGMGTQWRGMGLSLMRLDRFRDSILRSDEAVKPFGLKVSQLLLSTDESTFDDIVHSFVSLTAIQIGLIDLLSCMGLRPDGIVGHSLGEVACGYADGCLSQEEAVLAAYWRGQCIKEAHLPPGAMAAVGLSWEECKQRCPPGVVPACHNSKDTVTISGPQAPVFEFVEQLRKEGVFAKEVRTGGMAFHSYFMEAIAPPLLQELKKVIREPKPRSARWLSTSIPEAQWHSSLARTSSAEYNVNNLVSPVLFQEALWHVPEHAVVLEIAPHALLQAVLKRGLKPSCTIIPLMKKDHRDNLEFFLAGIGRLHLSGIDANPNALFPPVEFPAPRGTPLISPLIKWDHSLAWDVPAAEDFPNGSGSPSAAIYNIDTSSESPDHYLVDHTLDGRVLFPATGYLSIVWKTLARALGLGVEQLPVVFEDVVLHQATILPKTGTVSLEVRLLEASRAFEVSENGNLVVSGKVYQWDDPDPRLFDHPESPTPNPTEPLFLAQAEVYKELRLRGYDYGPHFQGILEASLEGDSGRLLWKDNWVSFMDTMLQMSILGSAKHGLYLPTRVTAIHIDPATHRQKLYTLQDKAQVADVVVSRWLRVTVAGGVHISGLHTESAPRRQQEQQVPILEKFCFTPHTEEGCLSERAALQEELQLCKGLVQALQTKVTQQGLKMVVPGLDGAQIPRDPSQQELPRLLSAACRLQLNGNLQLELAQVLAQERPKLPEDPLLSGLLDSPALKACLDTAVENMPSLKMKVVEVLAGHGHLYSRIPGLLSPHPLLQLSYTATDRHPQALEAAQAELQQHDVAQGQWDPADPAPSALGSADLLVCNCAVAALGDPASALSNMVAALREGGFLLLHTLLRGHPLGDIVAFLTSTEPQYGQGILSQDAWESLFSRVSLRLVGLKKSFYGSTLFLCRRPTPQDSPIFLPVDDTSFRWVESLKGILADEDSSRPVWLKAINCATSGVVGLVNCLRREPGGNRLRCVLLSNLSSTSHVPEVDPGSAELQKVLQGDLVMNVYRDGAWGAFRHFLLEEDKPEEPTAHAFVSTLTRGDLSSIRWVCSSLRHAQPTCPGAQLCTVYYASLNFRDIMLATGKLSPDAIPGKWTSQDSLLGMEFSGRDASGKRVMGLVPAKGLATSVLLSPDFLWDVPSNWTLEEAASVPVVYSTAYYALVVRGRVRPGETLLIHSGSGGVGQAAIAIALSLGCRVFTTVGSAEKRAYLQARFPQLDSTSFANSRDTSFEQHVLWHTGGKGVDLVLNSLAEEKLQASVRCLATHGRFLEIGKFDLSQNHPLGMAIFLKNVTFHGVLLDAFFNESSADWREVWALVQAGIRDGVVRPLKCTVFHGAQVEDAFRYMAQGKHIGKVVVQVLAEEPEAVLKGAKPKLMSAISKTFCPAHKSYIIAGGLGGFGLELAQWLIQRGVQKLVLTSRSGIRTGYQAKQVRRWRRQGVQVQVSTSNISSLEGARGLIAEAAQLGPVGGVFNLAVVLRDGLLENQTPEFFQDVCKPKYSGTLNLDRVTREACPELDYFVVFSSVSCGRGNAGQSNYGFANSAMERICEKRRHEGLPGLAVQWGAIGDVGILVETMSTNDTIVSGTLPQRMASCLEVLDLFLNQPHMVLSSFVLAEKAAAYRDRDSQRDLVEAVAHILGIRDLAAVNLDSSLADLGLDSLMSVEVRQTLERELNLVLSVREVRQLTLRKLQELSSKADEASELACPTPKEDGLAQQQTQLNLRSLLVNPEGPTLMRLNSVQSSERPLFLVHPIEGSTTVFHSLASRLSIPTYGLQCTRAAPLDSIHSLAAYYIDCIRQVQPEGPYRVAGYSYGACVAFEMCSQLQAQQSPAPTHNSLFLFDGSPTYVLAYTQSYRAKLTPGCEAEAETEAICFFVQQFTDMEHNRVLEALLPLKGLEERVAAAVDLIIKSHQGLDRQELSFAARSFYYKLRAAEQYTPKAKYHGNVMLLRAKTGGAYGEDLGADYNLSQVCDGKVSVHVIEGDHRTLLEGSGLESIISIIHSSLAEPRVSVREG

CCCCCCCC/C=C\CCCCCCCC(=O)OC[C@@H](O)[C@H]1OC[C@H](O)[C@H]1O
not listed: [11] | [12] | [13] | [14] | [15] | [16]
inactive: all other assays above

O=c1[nH]cnc2c1ncn2[C@H]1CC[C@@H](CO)O1
not listed: [12] | [13] | [14] | [15] | [16]
inactive: all other assays above

OC[C@H]1O[C@@H]2O[C@H]3[C@H](O)[C@@H](O)[C@@H](O[C@H]4[C@H](O)[C@@H](O)[C@@H](O[C@H]5[C@H](O)[C@@H](O)[C@@H](O[C@H]6[C@H](O)[C@@H](O)[C@@H](O[C@H]7[C@H](O)[C@@H](O)[C@@H](O[C@H]1[C@H](O)[C@H]2O)O[C@@H]7CO)O[C@@H]6CO)O[C@@H]5CO)O[C@@H]4CO)O[C@@H]3CO
not listed: [11] | [12] | [13] | [14] | [15] | [16]
inactive: all other assays above

CCCC(CCC)C(=O)O
not listed: [11] | [12] | [13] | [14] | [15] | [16]
inactive: all other assays above

Cc1ccc(S(=O)(=O)NC(=O)NN2CCCCCC2)cc1
not listed: [12] | [13] | [14] | [15] | [16]
inactive: all other assays above

CCOC(N)=O
inactive: [1] | [4] | [5] | [6] | [7] | [8] | [9] | [10]

CCCCN1C(=O)[C@@H]([C@H](O)C2CCCCC2)NC(=O)C12CCN(Cc1ccc(Oc3ccc(C(=O)O)cc3)cc1)CC2
inactive: [1] | [2] | [3] | [4] | [7]
active: [5] 1.32 µM | [8] 50 µM | [9] 2.04 µM | [10] 3.54 µM

CCCCCCCCCC
not listed: [11] | [12] | [13] | [14] | [15] | [16]
inactive: all other assays above

COS(C)(=O)=O
not listed: [11] | [12] | [13] | [14] | [15] | [16]
inactive: all other assays above

OCc1c[nH]c2ccccc12
active: [13] 15.8 µM
inactive: [12] | [14] | [15] | [16]

OCCOCCOCCO
not listed: [11] | [12] | [13] | [14] | [15] | [16]
inactive: all other assays above

— PubChem BioAssay (EPA / NIEHS)
